# ± gives the standard deviation.
# T1: HaloTag-ATRX ADD domain (163-292)
# T1 chain: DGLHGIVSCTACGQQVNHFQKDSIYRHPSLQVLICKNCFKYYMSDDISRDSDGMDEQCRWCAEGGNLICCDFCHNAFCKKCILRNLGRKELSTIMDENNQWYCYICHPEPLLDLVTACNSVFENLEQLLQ
# Legend:
# Assay in all cases: peptide microarray binding signal (635 nm), min-max normalized on array (fraction of array maximum); higher = stronger binding
# Settings in all cases: peptide region: H2A 1-13
# [1] = target: T1, HaloTag-ATRX ADD domain (163-292)
# Experimental: (§1)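 Histone 13-mer peptides were synthesized as cellulose conjugates with a C-terminal 20-atom PEG linker and printed in triplicate on nitrocellulose. The sequence given is the unmodified backbone; PTMs (Kme1/2/3, Kac, Sph/Tph, Rme/Rme2a/Rme2s, Rcit) are listed in the label and the 'peptide modifications' condition. Slides were probed at 4 °C for 1 h with biotin-labelled (HQ)5-HaloTag reader fusions (ATRX-ADD, ING2-PHD) then streptavidin-Alexa647, or with rabbit histone antibodies then anti-rabbit Alexa647. The mean 635 nm signal of the triplicate spots was scaled 0-1 between the lowest and highest values on each array.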
# [2] = target: HaloTag-ING2 PHD (mouse Ing2 200-280)
# Experimental: as §1
# [3] = target: anti-H3K4me3 antibody ab8580
# Experimental: as §1
# [4] = target: anti-H3K9me3 antibody ab8898
# Experimental: as §1
# [5] = peptide modifications: H2AK5ac H2AK9ac, binder concentration: 1:2,000 dilution
# [6] = peptide modifications: H2AK5ac H2AK9ac, binder concentration: 1:10,000 dilution
# [7] = peptide modifications: H2AS1ph H2AK5ac, binder concentration: 1:2,000 dilution
# [8] = peptide modifications: H2AS1ph H2AK5ac, binder concentration: 1:10,000 dilution
# [9] = binder concentration: 1:2,000 dilution
# [10] = binder concentration: 1:10,000 dilution
# [11] = peptide modifications: H2AR3me1 H2AK5ac, binder concentration: 1:2,000 dilution
# [12] = peptide modifications: H2AR3me1 H2AK5ac, binder concentration: 1:10,000 dilution
# [13] = peptide modifications: H2AR3me2a H2AK5ac, binder concentration: 1:2,000 dilution
# [14] = peptide modifications: H2AR3me2a H2AK5ac, binder concentration: 1:10,000 dilution
binder,measurement,setting,value
SGRGKQGGKARAK [H2A 1-13 S G R G Kac Q G G Kac A R A K],peptide microarray binding signal,"[1]; peptide modifications: H2AK5ac H2AK9ac, binder concentration: 50 nM",0.00382 ± 4.6e-05
same,peptide microarray binding signal,"[1]; peptide modifications: H2AK5ac H2AK9ac, binder concentration: 500 nM",0.00743 ± 0.00068
same,peptide microarray binding signal,"[2]; peptide modifications: H2AK5ac H2AK9ac, binder concentration: 10 nM",0.00281 ± 0.00011
same,peptide microarray binding signal,"[2]; peptide modifications: H2AK5ac H2AK9ac, binder concentration: 100 nM",0.00815 ± 0.00019
same,peptide microarray binding signal,[3]; [5],0.00109 ± 0.00019
same,peptide microarray binding signal,[3]; [6],0.000571
same,peptide microarray binding signal,[4]; [5],0.000227 ± 4.1e-06
same,peptide microarray binding signal,[4]; [6],0.000519 ± 5.6e-06
SGRGKQGGKARAK [H2A 1-13 Sph G R G Kac Q G G K A R A K],peptide microarray binding signal,"[1]; peptide modifications: H2AS1ph H2AK5ac, binder concentration: 50 nM",0.00298 ± 3.8e-05
same,peptide microarray binding signal,"[1]; peptide modifications: H2AS1ph H2AK5ac, binder concentration: 500 nM",0.00752 ± 0.00011
same,peptide microarray binding signal,"[2]; peptide modifications: H2AS1ph H2AK5ac, binder concentration: 10 nM",0.00292 ± 9.7e-05
same,peptide microarray binding signal,"[2]; peptide modifications: H2AS1ph H2AK5ac, binder concentration: 100 nM",0.00276 ± 0.00011
same,peptide microarray binding signal,[3]; [7],0.000264 ± 5.6e-06
same,peptide microarray binding signal,[3]; [8],0.000685 ± 7.2e-06
same,peptide microarray binding signal,[4]; [7],0.000257 ± 2.7e-06
same,peptide microarray binding signal,[4]; [8],0.000577 ± 6.2e-06
SGRGKQGGKARAK [H2A 1-13 S G R G K Q G G K A R A K],peptide microarray binding signal,[1]; binder concentration: 50 nM,0.00364 ± 0.00013
same,peptide microarray binding signal,[1]; binder concentration: 500 nM,0.00819 ± 0.00076
same,peptide microarray binding signal,[2]; binder concentration: 10 nM,0.00298 ± 3.3e-05
same,peptide microarray binding signal,[2]; binder concentration: 100 nM,0.00446 ± 7.4e-05
same,peptide microarray binding signal,[3]; [9],0.00034 ± 6.1e-06
same,peptide microarray binding signal,[3]; [10],0.000571 ± 1.1e-05
same,peptide microarray binding signal,[4]; [9],0.000242 ± 6.7e-06
same,peptide microarray binding signal,[4]; [10],0.000404 ± 4.4e-06
SGRGKQGGKARAK [H2A 1-13 S G Rme G Kac Q G G K A R A K],peptide microarray binding signal,"[1]; peptide modifications: H2AR3me1 H2AK5ac, binder concentration: 50 nM",0.00467 ± 0.00064
same,peptide microarray binding signal,"[1]; peptide modifications: H2AR3me1 H2AK5ac, binder concentration: 500 nM",0.00424 ± 0.00012
same,peptide microarray binding signal,"[2]; peptide modifications: H2AR3me1 H2AK5ac, binder concentration: 10 nM",0.002507 ± 1.4e-05
same,peptide microarray binding signal,"[2]; peptide modifications: H2AR3me1 H2AK5ac, binder concentration: 100 nM",0.00305 ± 0.00059
same,peptide microarray binding signal,[3]; [11],0.000434 ± 2.9e-05
same,peptide microarray binding signal,[3]; [12],0.000571
same,peptide microarray binding signal,[4]; [11],0.000242 ± 6.7e-06
same,peptide microarray binding signal,[4]; [12],0.000634
SGRGKQGGKARAK [H2A 1-13 S G Rme2a G Kac Q G G K A R A K],peptide microarray binding signal,"[1]; peptide modifications: H2AR3me2a H2AK5ac, binder concentration: 50 nM",0.00354 ± 0.00011
same,peptide microarray binding signal,"[1]; peptide modifications: H2AR3me2a H2AK5ac, binder concentration: 500 nM",0.00657 ± 0.00029
same,peptide microarray binding signal,"[2]; peptide modifications: H2AR3me2a H2AK5ac, binder concentration: 10 nM",0.00352 ± 5e-05
same,peptide microarray binding signal,"[2]; peptide modifications: H2AR3me2a H2AK5ac, binder concentration: 100 nM",0.00454 ± 0.00022
same,peptide microarray binding signal,[3]; [13],0.0005474 ± 5.3e-06
same,peptide microarray binding signal,[3]; [14],0.00137 ± 1.3e-05
same,peptide microarray binding signal,[4]; [13],0.000468 ± 9e-06
same,peptide microarray binding signal,[4]; [14],0.00104 ± 1.1e-05
